Screening data (PubChem BioAssay)
Most compounds without a hit are left out; they make up all but 2.9% or so of the library.
LDHA inh = qHTS assay for inhibitors of human lactate dehydrogenase; purified LDHA, NADH/diaphorase-resazurin fluorescence; active compounds read low; activity change, % (values are at about 110 or 230 µM); 480,000 tested, 0.15% active; AID 1347041, 2019; in the data active means activity change below about -30%; inconclusive means mostly about -25% to -30%;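 further: plate controls were DMSO wells for no effect and wells without enzyme for full effect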
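Resorufin fluorescence (ex540/em590), read at 0 and 20 min after diaphorase/resazurin addition, reports the NADH left after a 5 min room-temperature reaction of 2 nM human LDH5 with 0.06 mM NADH and 0.2 mM pyruvate.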
GLP1R inv ag = qHTS of GLP-1 Receptor Inverse Agonists (Inhibition Mode). HEK293 GLP-1R CRE-luciferase, luminescence, 24 h; GLP-1R form is constitutively active. Potency, µM (titrated, usually from 38.3 µM), for inactives: at the highest dose activity change, negative = inhibition, hits mostly inhibitors. 410,000 tested, 1.6% active. Glucagon-like peptide 1 receptor (Homo sapiens), P43220; further: potency means the concentration at half of the fitted maximal effect; on the % scale 0 is the no-effect control and ±100 the full control effect; nearly all actives have a fitted effect of over 55% in size
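Constitutively active GLP-1R drives a cAMP-responsive luciferase in stably transfected HEK293 cells; test compounds are added after overnight (12 h) attachment and left 24 hr, and signal loss in luminescence marks inhibition.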
HEK293 tox = qHTS of GLP-1 Receptor Inverse Agonists: Cytotox Screen | HEK293 cAMP-luciferase reporter cells, luminescence, 24 h | 410,000 tested, 0.13% active | Potency, µM (highest dose often 38.3 µM), for inactives: at the top dose activity change, negative = inhibition, hits mostly inhibitors | AID 624418, 2012;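 further: loss of luciferase light is scored as toxicity; potency means the concentration at half of the fitted maximal effect; on the % scale 0 is the no-effect control and ±100 the full control effect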
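Cells in DMEM/10% Nu serum/1% pen-strep, 1536-well format. Pre-incubated 12 h, dosed with 23 nL compound, incubated a further 24 h. Luciferase detection, 12 min at room temp, luminescence.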
p53 reactivator = qHTS assay for re-activators of p53 using a Luc reporter; H1299 p53-A138V BP100-luciferase reporter, luminescence, 24 h; Potency, µM (doses to about 92.2 µM), for inactives: at the highest dose activity change, positive = activation, usual class: activators; 320,000 tested, 0.063% active; AID 504706, 2011; further: potency means the concentration at half of the fitted maximal effect; % of control where 0% means no effect; nearly all actives have a fitted effect of over 45% in size
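p53-null H1299 cells stably carrying temperature-sensitive p53-A138V and a BP100-luciferase reporter were pinned with compounds (4-point, 1:5 series) and held 24 hrs at 37 deg C. Luminescence was read 10 min after detection reagent.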
GLP-1R agonist = qHTS of GLP-1 Receptor Agonists; 380,000 tested, 0.007% active; Potency, µM (top dose mostly 45.6 µM), inactives show at the top dose activation, actives largely listed as activators; HEK293 GLP-1R CRE-luciferase, luminescence, 4-6 h; cells express a hypersensitive GLP-1R form; AID 624172, 2012; Glucagon-like peptide 1 receptor (Homo sapiens), P43220; further: potency means the concentration at half of the fitted maximal effect; % of control where 0% means no effect
ClpP mod = qHTS Assay for Activators of ClpP; AID 651965, 2013; ATP-dependent Clp protease proteolytic subunit (Bacillus subtilis (strain 168)), P80244; purified B. subtilis ClpP, FRET peptide cleavage, 20 min; 340,000 tested, 1.9% active; Potency, µM (series often up to 57.5 µM), inactives show at the top dose activity change, negative = active; active means well fitted falling curve with a large enough effect; inconclusive means small, poorly fitted or top-dose-only effect; inactive means no such curve, though single readings can be large or run the other way; further: potency means the concentration at half of the fitted maximal effect; the source files actives as falling curves though it sought activators and does not explain the sign; nearly all actives have a fitted effect of over 65% in size
Target sequence (P80244 whole entry, looked up): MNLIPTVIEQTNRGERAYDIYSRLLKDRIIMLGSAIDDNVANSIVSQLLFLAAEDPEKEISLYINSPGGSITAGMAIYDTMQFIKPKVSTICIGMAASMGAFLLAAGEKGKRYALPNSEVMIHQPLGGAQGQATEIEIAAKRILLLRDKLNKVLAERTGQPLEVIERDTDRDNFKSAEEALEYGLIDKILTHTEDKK
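FRET quenching reversal measured ClpP activation: 10 microg/mL B. subtilis ClpP at pH 8 with the FRET-FV decapeptide, read at 430 nm after 320 nm excitation. The 20-min minus 0-min signal was scaled between DMSO/no-enzyme wells and ADEP (5.8 microM final).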
An asterisk follows results filed as active; ? = inconclusive; · = no result shown. Unless noted, the call rests on the fitted dose curve; in most records, active means well fitted curve in the direction sought with a large enough effect; inconclusive means small, poorly fitted or top-dose-only effect, or another doubt; inactive means no such curve, though single readings can be large; an effect the other way counts as inactive or inconclusive.

SMILES	LDHA inh	GLP1R inv ag	HEK293 tox	p53 reactivator	GLP-1R agonist	ClpP mod
CCN(CC)c1ccc(/C=N/NC(=S)NCc2ccco2)cc1	2.0	?	?	9.1%	4.7%	15.8µM*
Cc1ccccc1Cn1ccc(NC(=O)CCSc2nc(-c3ccco3)cc(C(F)(F)F)n2)n1	-2.0	?	12.4%	2.2%	-18.1%	28.2µM*
CC1(C)Cc2c(C#N)c(N3CCN(C(=O)c4ccccc4Cl)CC3)nc(-c3ccco3)c2CS1	-0.9	?	21.5%	-1.9%	-2.5%	28.2µM*
COc1ccccc1CCN1CCCC(CN(C)C(=O)c2ccc3nc[nH]c3c2)C1 (centres undefined)	-4.4	-10.9%	10.8%	4.5%	-6.0%	-1.0%
CC(N)c1csc(Nc2ccc(C(=O)NCCCO)cn2)n1 (centres undefined)	2.8	0.9%	-7.4%	·	-0.4%	-14.2%
CC1(C)CC(=O)c2cc(OCC(=O)O)ccc2O1	-9.0	2.5%	17.1%	8.7%	-5.1%	25.1µM*
O=C1CC(=C(c2ccccc2)c2ccccc2)C(=O)N1CCCCN1CCN(c2ccccc2)CC1	4.5	1.26µM*	?	16.1%	-1.2%	1.3%
CNCCC=C1c2ccccc2C=Cc2ccccc21	-3.7	5.01µM*	6.3%	·	26.7%	1.6%
O=C(CSc1nc2c([nH]c3ccccc32)c(=O)n1-c1ccc(F)cc1)Nc1ccc2c(c1)OCCO2	1.6	-4.7%	-8.5%	·	·	22.4µM*
O=C(Nc1nc2ccccc2s1)c1cc(-c2ccco2)nc2ccccc12	-4.7	?	-12.0%	10.2%	11.4%	17.8µM*
O=C1c2ccccc2CCCC12N=NCC2c1cccc2ccccc12 (centres undefined)	-16.8	7.08µM*	13.1%	-0.1%	0.3%	-3.6%
CCc1cccc(C)c1NC(=O)CSc1ncnc2ccccc12	15.2	·	·	·	·	·
O=C(Nc1ccc(C(F)(F)F)cc1)c1cc(S(=O)(=O)N2CCCc3ccccc32)ccc1F	3.0	?	-11.0%	·	·	-4.1%
CC(=O)N1CCC2(CC1)CC(=O)c1cc(OCC(=O)NCc3ccc(C)cc3)ccc1O2	6.2	0.9%	1.1%	6.1%	-4.9%	28.2µM*
CC(=O)Nc1ccc(/C(C)=N/Nc2nc(Nc3cccc4ccccc34)nc(N3CCOCC3)n2)cc1	6.5	2.82µM*	-20.9%	-14.1%	0.6%	0.5%
Cc1cccc(Cn2nc(C(C)(C)C)cc2C(=O)Nc2ccc(F)cc2)c1	-1.5	5.01µM*	?	11.2%	-0.3%	·
COc1ccccc1NS(=O)(=O)c1ccc(C)c(NC(=O)c2c(C)noc2C)c1	0.2	-12.9%	-3.3%	-0.4%	3.2%	1.4%
COc1ccc(C(=O)N2CCN(S(=O)(=O)c3ccccc3)CC2)c(OC)c1	-5.3	5.4%	-9.5%	-0.5%	-9.7%	3.3%
O=C(c1ccncc1)N1CCN(C(=O)c2cccc3ccccc23)CC1	11.9	6.1%	0.5%	20.2%	-22.6%	14.1µM*
O=C(CSc1ccccn1)Nc1nncs1	-7.8	0.0%	4.6%	10.5%	-14.0%	-0.6%
Cc1cccc(C(=O)NNC(=O)c2cccc(C)c2)c1	-7.9	5.0%	-10.0%	12.8%	0.3%	-19.7%
CCn1c(CN2CCN(Cc3ccc(C)cc3)C(CCO)C2)nc2ccccc21 (centres undefined)	-0.4	6.31µM*	-0.8%	-2.5%	-3.2%	·
